Experimental data: PubChem BioAssay (EPA / NIEHS)
Results filed as inconclusive are left out. Activity calls are given as the source filed them. The calls were made as follows, unless noted: active = hit-call score of the fitted dose curve at least 0.9, where 1 is the maximum; inconclusive = response in the unintended direction; inactive = score below 0.9.

Assays:
[1] = target: Glucocorticoid receptor (Homo sapiens) (UniProt P04150); test: ATG_GR_TRANS: Attagene TRANS-FACTORIAL HepG2 Assay for human Glucocorticoid Receptor (GR) (AID 2282978); details: HepG2 Attagene TRANS GR reporter, mRNA transcription;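 also: activators score as hits since higher reporter transcript over DMSO is fitted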
Procedure, shortened: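 Readout is reporter transcript from a chimeric GR-Gal4 acting on GAL4-UAS in transfected human HepG2 liver cells after 24 h exposure, quantified by RT-PCR and capillary electrophoresis. Activation fitted upward against DMSO.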

[2] = target: Hepatocyte nuclear factor 4-alpha (Homo sapiens) (UniProt P41235); test: ATG_HNF4a_TRANS: Attagene TRANS-FACTORIAL HepG2 Assay for human Hepatocyte Nuclear Factor 4 alpha (HNF4a) (AID 2282982); details: HepG2 HNF4a transactivation reporter, mRNA readout
Procedure, shortened: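 Transient MRTU transfection of HepG2, 24 h dosing. Readout: reporter mRNA via RT-PCR + capillary electrophoresis, fluorescence; activity fit upward relative to DMSO control.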

[3] = ATG_M_32_TRANS: Attagene TRANS-FACTORIAL HepG2 Assay for M32 Transcription Factor (Internal Marker) (AID 2282984); details: HepG2 Attagene TRANS M32 internal marker reporter;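 also: transcript level of a background control reporter unit measured by RT-PCR and capillary electrophoresis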
Procedure, shortened: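 Read-out: fluorescent reporter cDNA fragments resolved by capillary electrophoresis after RT-PCR of total RNA. Transfected HepG2 cells were exposed to chemical for 24 h. Activity scored in the positive direction relative to DMSO.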

[4] = target: Nuclear receptor subfamily 4 group A member 2 (Homo sapiens) (UniProt P43354); test: ATG_NURR1_TRANS: Attagene TRANS-FACTORIAL HepG2 Assay for human Nuclear Receptor Related Protein 1 (NURR1) (AID 2282985); details: HepG2 Attagene TRANS reporter, mRNA readout
Procedure, shortened: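 Read-out: reporter mRNA induction by RT-PCR plus capillary electrophoresis with fluorescence detection, after 24 h dosing of transfected HepG2 cells. Exogenous NR-Gal4 chimera activity drives GAL4-UAS reporter; activity fitted upward versus DMSO.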

[5] = target: Transcriptional activator Myb (Homo sapiens) (UniProt P10242); test: ATG_Myb_CIS: Attagene CIS-FACTORIAL HepG2 Assay for human Myeloblastosis (Myb) Proto-Oncogene Transcription Factor (AID 2282986; active = hit-call score of the fitted dose curve at least 0.9, where 1 is the maximum; inactive = score below 0.9); details: HepG2 Attagene CIS-FACTORIAL Myb reporter transcription; actives raise or lower the signal
Procedure, shortened: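 Reporter mRNA is quantified by RT-PCR and capillary electrophoresis 24 h after dosing HepG2 cells transfected with cis-regulated reporter units, which track endogenous transcription factor activity. Gain and loss of signal are fitted versus DMSO baseline.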

[6] = target: Nuclear respiratory factor 1 (Homo sapiens) (UniProt Q16656); test: ATG_NRF1_CIS: Attagene CIS-FACTORIAL HepG2 Assay for human Nuclear Respiratory Factor 1 (NRF1) Orphan Gene (AID 2282987; active = hit-call score of the fitted dose curve at least 0.9, where 1 is the maximum; inactive = score below 0.9); details: HepG2 NRF1 cis-element reporter, Attagene multiplex; actives raise or lower the signal
Procedure, shortened: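 Endogenous NRF1-driven reporter transcription in transfected HepG2 cells after 24 h treatment. Readout: RT-PCR products, 6-FAM labelled and resolved by capillary electrophoresis; changes fitted both directions relative to DMSO.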

[7] = target: Oxysterols receptor LXR-beta (Homo sapiens) (UniProt P55055); test: ATG_LXRb_TRANS: Attagene TRANS-FACTORIAL HepG2 Assay for human Liver X Receptor beta (LXRb) (AID 2282981); details: HepG2 Attagene TRANS GAL4-LXRb reporter, mRNA
Procedure, shortened: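 Readout: fluorescent reporter mRNA fragments resolved by capillary electrophoresis after RT-PCR. System: transiently transfected human HepG2, exogenous LXRb-Gal4 chimera driving GAL4-UAS reporter, 24 h dosing. Activity fitted upward against DMSO baseline.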

[8] = ATG_M_06_TRANS: Attagene TRANS-FACTORIAL HepG2 Assay for M06 Transcription Factor (Internal Marker) (AID 2282983); details: HepG2 Attagene TRANS M06 internal marker reporter;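 also: reporter transcript level by RT-PCR then capillary electrophoresis fluorescence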
Procedure, shortened: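 Background control endpoint: reporter mRNA from transiently transfected HepG2 after 24 h dosing, detected by RT-PCR with capillary electrophoresis fluorescence. Analysed for gain versus DMSO.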

[9] = target: Bile acid receptor (Homo sapiens) (UniProt Q96RI1); test: ATG_FXR_TRANS: Attagene TRANS-FACTORIAL HepG2 Assay for Farnesoid X Receptor (FXR) (AID 2282979); details: HepG2 Attagene TRANS FXR-GAL4 reporter transcription;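 also: hits raise reporter mRNA above DMSO so AC50 marks FXR activation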
Procedure, shortened: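 Transient transfection of HepG2 with multiplexed GAL4-UAS reporter units; exogenous FXR-GAL4 chimera. Dose 24 h → TriZol RNA → oligo(dT) RT → PCR, 6-FAM primer extension, HpaI cut → CE. Gain vs DMSO.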

[10] = target: Oxysterols receptor LXR-alpha (Homo sapiens) (UniProt Q13133); test: ATG_LXRa_TRANS: Attagene TRANS-FACTORIAL HepG2 Assay for human Liver X Receptor alpha (LXRa) (AID 2282980); details: HepG2 Attagene TRANS reporter, LXRa transactivation
Procedure, shortened: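 Transfect HepG2 with GAL4-UAS multiplex reporter constructs (TRANS format, chimeric receptor-GAL4); treat 24 h; extract RNA, reverse-transcribe, PCR-amplify, FAM-label, HpaI-digest; resolve fragments by capillary electrophoresis. Upward response vs DMSO.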

Measured: AC50

Nuclear receptor subfamily 4 group A member 2 (Homo sapiens), sequence (P43354 whole entry, looked up, the tested form may be a part): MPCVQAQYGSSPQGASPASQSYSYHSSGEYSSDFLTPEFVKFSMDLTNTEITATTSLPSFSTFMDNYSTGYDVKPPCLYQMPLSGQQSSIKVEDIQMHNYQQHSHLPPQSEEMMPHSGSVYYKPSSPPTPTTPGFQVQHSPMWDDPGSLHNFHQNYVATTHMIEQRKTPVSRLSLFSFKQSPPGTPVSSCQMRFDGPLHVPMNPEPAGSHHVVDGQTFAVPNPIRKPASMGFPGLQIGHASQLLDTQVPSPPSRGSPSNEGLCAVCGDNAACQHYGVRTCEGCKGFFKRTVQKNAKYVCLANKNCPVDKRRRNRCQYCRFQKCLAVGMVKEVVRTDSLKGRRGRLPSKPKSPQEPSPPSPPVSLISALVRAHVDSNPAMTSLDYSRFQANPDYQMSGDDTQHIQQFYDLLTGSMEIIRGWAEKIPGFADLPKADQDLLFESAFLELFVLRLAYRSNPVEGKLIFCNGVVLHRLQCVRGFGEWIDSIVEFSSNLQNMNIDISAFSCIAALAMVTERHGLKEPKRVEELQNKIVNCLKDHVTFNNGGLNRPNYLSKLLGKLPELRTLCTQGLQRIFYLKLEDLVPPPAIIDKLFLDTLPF
Hepatocyte nuclear factor 4-alpha (Homo sapiens), sequence (P41235 whole entry, looked up): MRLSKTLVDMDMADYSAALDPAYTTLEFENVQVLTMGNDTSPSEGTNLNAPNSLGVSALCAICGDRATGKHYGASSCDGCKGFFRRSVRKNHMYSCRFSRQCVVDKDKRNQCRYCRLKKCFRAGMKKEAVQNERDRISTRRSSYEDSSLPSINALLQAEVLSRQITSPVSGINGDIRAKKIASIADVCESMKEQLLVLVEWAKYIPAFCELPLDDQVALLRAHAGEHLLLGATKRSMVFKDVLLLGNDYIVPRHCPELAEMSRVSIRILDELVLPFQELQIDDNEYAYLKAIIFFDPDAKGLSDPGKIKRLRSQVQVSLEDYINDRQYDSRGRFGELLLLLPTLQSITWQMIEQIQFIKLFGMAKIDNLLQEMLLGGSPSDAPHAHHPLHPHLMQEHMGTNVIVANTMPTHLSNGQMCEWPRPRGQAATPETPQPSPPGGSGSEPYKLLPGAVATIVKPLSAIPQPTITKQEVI
Bile acid receptor (Homo sapiens), sequence (Q96RI1 whole entry, looked up, the tested form may be a part): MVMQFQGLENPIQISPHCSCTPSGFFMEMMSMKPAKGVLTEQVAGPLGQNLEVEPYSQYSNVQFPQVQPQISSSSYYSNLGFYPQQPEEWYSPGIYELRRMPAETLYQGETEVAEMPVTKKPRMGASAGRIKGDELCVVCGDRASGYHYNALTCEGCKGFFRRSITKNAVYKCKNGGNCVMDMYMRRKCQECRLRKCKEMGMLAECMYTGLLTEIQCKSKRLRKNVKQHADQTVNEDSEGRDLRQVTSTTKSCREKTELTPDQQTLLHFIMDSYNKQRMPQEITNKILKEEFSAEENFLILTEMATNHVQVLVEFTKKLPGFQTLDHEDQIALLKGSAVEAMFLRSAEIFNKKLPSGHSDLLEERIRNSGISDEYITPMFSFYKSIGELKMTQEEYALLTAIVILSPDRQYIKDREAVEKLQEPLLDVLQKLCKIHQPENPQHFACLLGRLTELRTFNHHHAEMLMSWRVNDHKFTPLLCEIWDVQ
Oxysterols receptor LXR-alpha (Homo sapiens), sequence (Q13133 whole entry, looked up, the tested form may be a part): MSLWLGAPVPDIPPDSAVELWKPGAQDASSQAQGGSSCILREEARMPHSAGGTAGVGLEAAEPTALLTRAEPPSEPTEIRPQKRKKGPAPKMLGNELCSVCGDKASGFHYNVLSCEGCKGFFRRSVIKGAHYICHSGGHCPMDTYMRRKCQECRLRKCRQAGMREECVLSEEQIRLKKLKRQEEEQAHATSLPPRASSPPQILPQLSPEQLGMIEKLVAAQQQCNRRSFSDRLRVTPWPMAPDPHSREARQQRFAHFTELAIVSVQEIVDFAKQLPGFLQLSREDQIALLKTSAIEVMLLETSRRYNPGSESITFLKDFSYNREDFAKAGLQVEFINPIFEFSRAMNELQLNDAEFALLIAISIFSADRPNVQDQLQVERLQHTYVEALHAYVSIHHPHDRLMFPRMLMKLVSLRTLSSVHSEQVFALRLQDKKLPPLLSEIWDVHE
Glucocorticoid receptor (Homo sapiens), sequence (P04150 whole entry, looked up, the tested form may be a part): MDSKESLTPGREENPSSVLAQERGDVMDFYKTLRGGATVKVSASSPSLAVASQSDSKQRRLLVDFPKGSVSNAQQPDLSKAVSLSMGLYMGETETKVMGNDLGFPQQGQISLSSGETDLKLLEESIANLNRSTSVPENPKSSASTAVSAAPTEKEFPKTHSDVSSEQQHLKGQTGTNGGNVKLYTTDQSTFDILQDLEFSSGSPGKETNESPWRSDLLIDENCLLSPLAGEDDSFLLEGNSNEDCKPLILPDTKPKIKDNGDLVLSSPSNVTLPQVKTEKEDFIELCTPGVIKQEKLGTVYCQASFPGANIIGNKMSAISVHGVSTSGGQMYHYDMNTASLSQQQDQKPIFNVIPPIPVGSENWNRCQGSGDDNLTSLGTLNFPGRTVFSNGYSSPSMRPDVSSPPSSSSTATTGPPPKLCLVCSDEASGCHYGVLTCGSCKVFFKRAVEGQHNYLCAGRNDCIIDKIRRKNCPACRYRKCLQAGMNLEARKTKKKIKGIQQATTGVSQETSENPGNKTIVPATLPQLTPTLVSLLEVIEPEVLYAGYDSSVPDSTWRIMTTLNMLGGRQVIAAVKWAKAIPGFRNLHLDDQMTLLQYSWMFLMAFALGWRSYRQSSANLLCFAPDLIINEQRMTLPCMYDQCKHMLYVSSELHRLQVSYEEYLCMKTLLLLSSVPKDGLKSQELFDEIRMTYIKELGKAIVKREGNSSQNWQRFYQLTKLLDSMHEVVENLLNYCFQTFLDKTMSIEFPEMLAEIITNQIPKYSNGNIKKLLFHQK
Nuclear respiratory factor 1 (Homo sapiens), sequence (Q16656 whole entry, looked up): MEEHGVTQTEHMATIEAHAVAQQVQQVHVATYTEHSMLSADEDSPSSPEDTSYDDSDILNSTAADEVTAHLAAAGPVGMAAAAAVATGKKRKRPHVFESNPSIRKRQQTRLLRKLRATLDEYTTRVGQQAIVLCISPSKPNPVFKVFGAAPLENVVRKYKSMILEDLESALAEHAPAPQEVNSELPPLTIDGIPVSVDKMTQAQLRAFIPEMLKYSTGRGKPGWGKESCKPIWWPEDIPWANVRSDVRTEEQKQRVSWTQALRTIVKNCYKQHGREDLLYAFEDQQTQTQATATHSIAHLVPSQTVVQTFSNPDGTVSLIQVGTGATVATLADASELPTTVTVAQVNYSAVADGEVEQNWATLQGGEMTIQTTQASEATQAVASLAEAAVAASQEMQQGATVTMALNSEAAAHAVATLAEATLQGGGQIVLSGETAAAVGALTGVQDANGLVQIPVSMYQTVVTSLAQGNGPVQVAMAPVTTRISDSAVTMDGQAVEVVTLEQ
Transcriptional activator Myb (Homo sapiens), sequence (P10242 whole entry, looked up): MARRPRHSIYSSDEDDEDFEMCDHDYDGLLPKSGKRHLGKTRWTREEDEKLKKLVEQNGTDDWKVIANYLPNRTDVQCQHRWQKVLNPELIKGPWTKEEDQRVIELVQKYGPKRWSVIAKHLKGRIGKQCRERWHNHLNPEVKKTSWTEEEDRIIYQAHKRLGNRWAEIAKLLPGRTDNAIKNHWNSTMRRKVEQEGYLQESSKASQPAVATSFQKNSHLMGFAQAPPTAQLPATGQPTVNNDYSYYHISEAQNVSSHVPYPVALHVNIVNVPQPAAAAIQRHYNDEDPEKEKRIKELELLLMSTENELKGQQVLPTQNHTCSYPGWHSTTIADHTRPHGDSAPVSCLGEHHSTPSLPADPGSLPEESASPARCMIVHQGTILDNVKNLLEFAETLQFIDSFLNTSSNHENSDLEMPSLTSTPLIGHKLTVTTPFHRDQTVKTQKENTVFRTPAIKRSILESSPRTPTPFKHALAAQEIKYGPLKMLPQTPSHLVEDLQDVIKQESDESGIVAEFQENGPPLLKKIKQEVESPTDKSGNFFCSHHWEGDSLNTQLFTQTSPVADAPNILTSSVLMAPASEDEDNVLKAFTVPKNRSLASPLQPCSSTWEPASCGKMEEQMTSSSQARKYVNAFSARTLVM
Oxysterols receptor LXR-beta (Homo sapiens), sequence (P55055 whole entry, looked up, the tested form may be a part): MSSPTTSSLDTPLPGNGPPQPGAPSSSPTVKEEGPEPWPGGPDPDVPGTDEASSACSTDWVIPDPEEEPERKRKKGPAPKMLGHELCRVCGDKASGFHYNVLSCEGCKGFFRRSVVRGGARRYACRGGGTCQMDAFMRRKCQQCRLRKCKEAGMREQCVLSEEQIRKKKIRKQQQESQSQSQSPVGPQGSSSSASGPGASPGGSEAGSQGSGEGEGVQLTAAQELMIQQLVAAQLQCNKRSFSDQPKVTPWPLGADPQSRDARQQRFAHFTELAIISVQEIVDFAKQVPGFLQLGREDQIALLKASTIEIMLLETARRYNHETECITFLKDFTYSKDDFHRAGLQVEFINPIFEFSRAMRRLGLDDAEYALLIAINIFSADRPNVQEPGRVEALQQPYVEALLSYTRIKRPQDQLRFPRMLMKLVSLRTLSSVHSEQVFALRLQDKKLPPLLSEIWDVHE

CCCC(=O)OC(C)(C)Cc1ccccc1
inactive: [1] | [2] | [3] | [4] | [5] | [6]

c1ccc(CN(Cc2ccccc2)Cc2ccccc2)cc1
inactive: [1] | [7] | [5] | [6]

CS(C)=O
inactive: [1] | [2] | [5] | [6]

C=CCN(CC=C)CC=C
inactive: [1] | [2] | [8] | [5] | [6]

[Cl][Au]([Cl])[Cl]
active: [6] 147 µM
not listed: [1]
inactive: all other assays above

CCC(C)S (stereo unspecified)
inactive: [1] | [7] | [5] | [6]

Cc1c(C2(c3cc(Br)c(O)c(Br)c3C)OS(=O)(=O)c3ccccc32)cc(Br)c(O)c1Br
inactive: [1] | [2] | [3] | [4] | [5] | [6]

Cc1ccc2c(c1)C(=O)OC2=O
inactive: [1] | [2] | [3] | [5] | [6]

Clc1cc(Cl)c(-c2c(Cl)c(Cl)cc(Cl)c2Cl)cc1Cl
inactive: [1] | [3] | [4] | [5] | [6]

CCC(=O)O[C@@H]1C[C@H]2CC[C@]1(C)C2(C)C
inactive: [1] | [7] | [3] | [5] | [6]

CCCC(=O)OCCc1ccccc1
inactive: [1] | [5] | [6]

CCCCCCCC/C=C\CCCCCCCC(=O)OCC
inactive: [1] | [4] | [5] | [6]

N#Cc1ccc(CC(=O)c2cccc(C(F)(F)F)c2)cc1
active: [4] 100 µM | [6] 100 µM
inactive: [1] | [2] | [8] | [3] | [5]

O=P(O)(O)O
inactive: [1] | [2] | [8] | [4] | [5] | [6]

ClC(c1ccccc1)(c1ccccc1)c1ccccc1
inactive: [1] | [8] | [4] | [5] | [6]

CC(C)CCCCCCCCCCCCCCC(=O)O
inactive: [1] | [8] | [4] | [5] | [6]

CCCCCCC(CO)CCCC (stereo unspecified)
inactive: [1] | [2] | [4] | [5] | [6]

Nc1ccc(Cl)c([N+](=O)[O-])c1
inactive: [1] | [2] | [3] | [4] | [5] | [6]

C=CCOC(=O)CCCCCC
not listed: [7] | [9] | [10]
inactive: all other assays above

COC(C)(C)CCO
inactive: [1] | [7] | [5] | [6]

COCCc1ccc(OCC(O)CNC(C)C)cc1 (stereo unspecified)
inactive: [1] | [3] | [5] | [6]

COc1ccc(N)c([N+](=O)[O-])c1
inactive: [1] | [8] | [4] | [5] | [6]

CCCN(CCC)S(=O)(=O)c1ccc(C(=O)O)cc1
inactive: [1] | [2] | [3] | [5] | [6]

CC1=CC[C@@]23C[C@@H]1C(C)(C)[C@@H]2CC[C@H]3C
inactive: [1] | [7] | [3] | [5] | [6]

CC(C)(N=C=O)c1cccc(C(C)(C)N=C=O)c1
inactive: [1] | [3] | [4] | [5] | [6]

CC(CN=Cc1ccccc1O)N=Cc1ccccc1O (stereo unspecified)
active: [6] 55.3 µM
inactive: [1] | [7] | [4] | [5]

COC(=O)c1ccc([N+](=O)[O-])cc1
inactive: [1] | [2] | [3] | [4] | [5] | [6]

C=C(C)CNCC
not listed: [7] | [9] | [10]
inactive: all other assays above

CCCCCC(C)=O
inactive: [1] | [8] | [3] | [5] | [6]

OCCCCC(O)CO (stereo unspecified)
inactive: [1] | [8] | [5] | [6]

CN1C(=O)c2ccccc2C1=O
inactive: [1] | [2] | [8] | [4] | [5] | [6]

CCOC(=O)CC(C)O (stereo unspecified)
inactive: [1] | [2] | [3] | [5] | [6]

CCc1ccc(O)cc1
inactive: [1] | [2] | [8] | [3] | [5] | [6]

CCCCC1CCC(O)CC1 (stereo unspecified)
inactive: [1] | [2] | [8] | [3] | [5] | [6]

CCCCCCCCC=CCCCCCCCC1=NCCN1CCO
inactive: [9] | [7] | [2] | [8] | [5] | [6]

O=C(CS)OCCOC(=O)CS
active: [4] 52.4 µM
inactive: [9] | [2] | [8] | [5] | [6]

c1ccc2[nH]cnc2c1
inactive: [9] | [2] | [3] | [4] | [5] | [6]

NCc1ccco1
inactive: [9] | [2] | [3] | [5] | [6]

CCOC(=O)CCc1ccccc1
inactive: [9] | [7] | [3] | [4] | [5] | [6]

CC(=O)CC(=O)Nc1ccccc1
not listed: [1] | [3] | [10]
inactive: all other assays above

COc1ccc(OC)c(N=Nc2c(O)ccc3ccccc23)c1
not listed: [1] | [3] | [10]
inactive: all other assays above

CCOC(=O)C(C#N)=C(c1ccccc1)c1ccccc1
active: [4] 100 µM | [6] 55.2 µM
inactive: [9] | [8] | [3] | [5]

CC(C)=CCCC(C)CCOC=O (stereo unspecified)
not listed: [1] | [7] | [10]
inactive: all other assays above

C=C(CC(=O)O)C(=O)O
inactive: [9] | [7] | [8] | [5] | [6]

CCCC[P+](CCCC)(CCCC)CCCC
inactive: [9] | [10] | [5] | [6]

CCCCCC(C=O)=Cc1ccccc1
inactive: [9] | [8] | [3] | [5] | [6]

Cc1ccc(N)c(S(=O)(=O)O)c1
inactive: [9] | [7] | [2] | [5] | [6]

C[Si](C)(C)O[Si](C)(C)C
not listed: [1] | [4] | [8]
inactive: all other assays above

CC(C)(C)C1=CC(=O)C(C(C)(C)C)=CC1=O
inactive: [9] | [7] | [8] | [5] | [6]
active: [4] 74 µM

COc1ccc(CCC(C)=O)cc1
inactive: [9] | [10] | [7] | [3] | [5] | [6]

CCCCOC(=O)CCCCCCCC(=O)OCCCC
not listed: [1] | [2]
inactive: all other assays above

CC1CCC(C(C)C)C(O)C1 (stereo unspecified)
inactive: [9] | [10] | [7] | [4] | [5] | [6]

c1ccc(CCc2ccccc2)cc1
not listed: [1] | [10]
inactive: all other assays above

CN(C)C(=S)SC(=S)N(C)C
inactive: [9] | [2] | [4] | [5] | [6]

N#Cc1cscn1
inactive: [9] | [10] | [2] | [8] | [5] | [6]

O=C1CCCC=CCCCCCCCCCC1
inactive: [9] | [10] | [5] | [6]
active: [4] 26.5 µM

C=COCCOCCOC=C
inactive: [9] | [2] | [3] | [4] | [5] | [6]

CC(C)C[C@H](NC(=O)OCC1c2ccccc2-c2ccccc21)C(=O)O
not listed: [1] | [3] | [4]
inactive: all other assays above

O=C(O)CCCCCCCCC(=O)O
inactive: [9] | [7] | [2] | [5] | [6]

Cc1cc(S(=O)(=O)O)ccc1N=Nc1c(O)ccc2ccccc12
not listed: [1] | [3] | [8]
inactive: all other assays above
